Reference: PubChem BioAssay (EPA / NIEHS)
Records with an inconclusive call do not appear. The source made the active and inactive calls. Rule for the calls: active = hit-call score of the fitted dose curve at least 0.9, where 1 is the maximum; inconclusive = response in the unintended direction; inactive = score below 0.9.

What follows are compounds tested against mouse Estrogen Receptor alpha (Era), Esr1 (gene 13982) (UniProt P19785) (assay: NVS_NR_mERa: NovaScreen (NVS) Nuclear Receptor Binding Assay for mouse Estrogen Receptor alpha (Era) (AID 2283378);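 note: hit means loss of bound radioligand signal relative to DMSO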).
Outline: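 Extracted mouse Era incubated with tritiated or iodinated radioligand plus test chemical, 18 h. Bound fraction separated on filters, counted by scintillation. DMSO = negative control/baseline; duplicate single-point at 25 uM, then concentration-response follow-up.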

Chain of mouse Estrogen Receptor alpha (Era), Esr1 (gene 13982) (P19785 whole entry, looked up): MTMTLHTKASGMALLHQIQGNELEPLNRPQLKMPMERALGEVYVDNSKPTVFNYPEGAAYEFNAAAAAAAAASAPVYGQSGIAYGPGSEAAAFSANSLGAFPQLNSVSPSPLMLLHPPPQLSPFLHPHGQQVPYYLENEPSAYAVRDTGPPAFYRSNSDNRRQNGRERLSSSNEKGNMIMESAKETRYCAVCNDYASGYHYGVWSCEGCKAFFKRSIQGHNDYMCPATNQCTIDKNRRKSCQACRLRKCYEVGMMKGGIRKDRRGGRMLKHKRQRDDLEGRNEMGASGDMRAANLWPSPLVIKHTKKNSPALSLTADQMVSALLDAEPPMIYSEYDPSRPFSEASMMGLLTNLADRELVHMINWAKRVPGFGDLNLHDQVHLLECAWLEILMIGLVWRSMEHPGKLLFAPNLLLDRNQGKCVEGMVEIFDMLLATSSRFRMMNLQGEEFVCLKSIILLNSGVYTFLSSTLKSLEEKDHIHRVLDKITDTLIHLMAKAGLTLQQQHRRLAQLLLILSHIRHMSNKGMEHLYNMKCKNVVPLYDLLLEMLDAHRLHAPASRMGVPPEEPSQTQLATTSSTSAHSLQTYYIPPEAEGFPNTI

| Structure (SMILES) | outcome | AC50 |
| --- | --- | --- |
| O=C(O)CCCCCCCCCC(=O)O | inactive | – |
| CC(C)c1ccc2c(c1)CC[C@H]1[C@](C)(CN)CCC[C@]21C | inactive | – |
| O=C1Nc2ccccc2C1(c1ccc(O)cc1)c1ccc(O)cc1 | – | 6.61 µM (active) |
| C=CC(C)(CCC=C(C)C)OC(=O)CC(C)C (stereo not given) | inactive | – |
| CN(C)c1ccc(C(=N)c2ccc(N(C)C)cc2)cc1 | inactive | – |
| COc1ccc(C(Cl)=C(c2ccc(OC)cc2)c2ccc(OC)cc2)cc1 | – | 4.88 µM (active) |
| O=C(c1ccc(O)cc1)c1ccc(O)cc1O | – | 1.29 µM (active) |
| NC(CO)(CO)CO | inactive | – |
| C#CC1(O)CC[C@H]2[C@@H]3CCC4=CCCC[C@@H]4[C@H]3CC[C@@]21C (stereo not given in full) | – | 6.99 µM (active) |
| [Cl][Bi]([Cl])([c]1ccccc1)([c]1ccccc1)[c]1ccccc1 | inactive | – |
| CCC(C)OC(=O)c1ccc(O)cc1 (stereo not given) | – | 4.99 µM (active) |
| CC(=O)[C@H]1[C@H](C#N)C[C@H]2[C@@H]3CC=C4C[C@@H](O)CC[C@]4(C)[C@H]3CC[C@@]21C | – | 4.26 µM (active) |
| COc1ccc(-c2coc3cc(O)ccc3c2=O)cc1 | – | 0.143 µM (active) |
| C=C[C@](C)(O)CC[C@@H]1[C@@]2(C)CCCC(C)(C)[C@@H]2CC[C@@]1(C)O | inactive | – |
| CCCCCCCC[N+](C)(CCCCCCCC)CCCCCCCC | – | 0.338 µM (active) |
| CN(C)c1ccc(N=Nc2ccccc2C(=O)O)cc1 | inactive | – |
| CCOC(=O)N1CCC(=C2c3ccc(Cl)cc3CCc3cccnc32)CC1 | inactive | – |
| O=C(O)c1ccccc1Nc1cccc(C(F)(F)F)c1 | inactive | – |
| O=C(O)CCCC[C@@H]1SC[C@@H]2NC(=O)N[C@@H]21 | inactive | – |
| O=CN1CCCCC1 | inactive | – |
| CCC(Cc1ccccc1)(C(=O)c1ccc(N2CCOCC2)cc1)N(C)C (stereo not given) | inactive | – |
| CC(C)(C)C(=O)CCc1ccc(Cl)cc1 | inactive | – |
| Cc1cccc(N(C)C(=S)Oc2ccc3ccccc3c2)c1 | inactive | – |
| O=C1CCCCCN1SSN1CCCCCC1=O | inactive | – |
| CCC(=O)Oc1ccc(/C(CC)=C(\CC)c2ccc(OC(=O)CC)cc2)cc1 | – | 0.0132 µM (active) |

What follows are compounds tested against Estrogen receptor beta (Homo sapiens) (UniProt Q92731) (assay: OT_ER_ERbERb_1440: Odyssey Thera (OT) 24-hour HEK293T Protein-Complementation Assay for Estrogen Receptor-beta/-beta Homodimer (AID 2283380);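 note: fluorescence gain from ER beta LBD homodimer complementation read by laser scanning cytometry; scored as signal increase over DMSO baseline for both agonists and antagonists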).
Outline: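 Fluorescence increase, nuclear for agonists or whole-cell for antagonists, relative to DMSO vehicle, quantified by laser scanning cytometer after fixation and Draq5 staining. Readout from 24 h treatment of HEK293T cells carrying complementation-paired ER beta LBD (aa 310-547).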

Chain of Estrogen receptor beta (Homo sapiens) (Q92731 whole entry, looked up, the tested form may be a part): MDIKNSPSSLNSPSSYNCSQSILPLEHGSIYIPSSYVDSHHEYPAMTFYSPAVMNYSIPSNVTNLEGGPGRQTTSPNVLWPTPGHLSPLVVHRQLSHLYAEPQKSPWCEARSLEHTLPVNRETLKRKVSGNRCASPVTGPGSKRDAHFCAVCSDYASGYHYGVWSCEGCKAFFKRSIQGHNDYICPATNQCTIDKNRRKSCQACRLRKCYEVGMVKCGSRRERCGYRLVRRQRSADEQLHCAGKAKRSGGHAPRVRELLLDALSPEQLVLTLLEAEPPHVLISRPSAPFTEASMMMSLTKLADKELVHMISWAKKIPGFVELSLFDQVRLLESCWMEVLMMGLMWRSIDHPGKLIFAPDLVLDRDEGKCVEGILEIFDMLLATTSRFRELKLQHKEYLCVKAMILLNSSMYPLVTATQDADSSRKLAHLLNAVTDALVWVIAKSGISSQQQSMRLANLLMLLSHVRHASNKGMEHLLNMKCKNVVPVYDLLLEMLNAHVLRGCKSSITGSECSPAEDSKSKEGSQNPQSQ

| Structure (SMILES) | outcome |
| --- | --- |
| CN(C)c1ccc(C(=N)c2ccc(N(C)C)cc2)cc1 | inactive |
| CC(=O)[C@H]1[C@H](C#N)C[C@H]2[C@@H]3CC=C4C[C@@H](O)CC[C@]4(C)[C@H]3CC[C@@]21C | inactive |
| CCCCCCCC[N+](C)(CCCCCCCC)CCCCCCCC | inactive |
| CN(C)c1ccc(N=Nc2ccccc2C(=O)O)cc1 | inactive |
| O=C(O)CCCC[C@@H]1SC[C@@H]2NC(=O)N[C@@H]21 | inactive |
